Source: PubChem BioAssay (NCATS)
Results filed as inconclusive are left out. Calls of active or inactive are those of the source. Calls come from the whole dose curve; as a rule, active = well fitted inhibition curve with a large enough effect; inconclusive = small, poorly fitted or top-dose-only effect; inactive = flat fitted curve, though single readings scatter.

Tests used:
[1] = target: Luciferin 4-monooxygenase (Photinus pyralis) (UniProt P08659); assay: Biochemical firefly luciferase enzyme assay for NPC (AID 624030);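 note: purified P. pyralis luciferase at 10 nM with luciferin and ATP substrate; nearly all actives have a fitted effect of over 70% in size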
Procedure, shortened: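 Counter-screen for direct inhibition of the luciferase enzyme by approved-drug library compounds, run at 10 nM enzyme in 50 mM Tris acetate (final). Luminescence was read within 5 min of enzyme-buffer addition and normalized to PTC124 versus DMSO (0%).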

AA1029 = assay: qHTS profiling for inhibitors of Plasmodium falciparum proliferation (AID 504749); note: nearly all actives have a fitted effect of over 60% in size; note: potency is the fitted concentration of half-maximal effect; conditions: P. falciparum in erythrocytes, SYBR Green DNA, 72 h; series mostly up to 12.8 µM
Procedure, shortened: (§1)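 Parasite proliferation within erythrocytes, 72 h exposure. Endpoint: SYBR Green I fluorescence after overnight lysis at room temperature. Controls: 0.29 uM artemisinin, DMSO.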

CP194 = assay: as above; conditions: P. falciparum in erythrocytes, SYBR Green DNA, 72 h; series mostly up to 12.8 µM
Procedure, shortened: as §1

CP215 = assay: as above; conditions: P. falciparum in erythrocytes, SYBR Green DNA, 72 h; series mostly up to 12.8 µM
Procedure, shortened: as §1

CP250 = assay: as above; conditions: P. falciparum in erythrocytes, SYBR Green DNA, 72 h; series mostly up to 12.8 µM
Procedure, shortened: as §1

CP256 = assay: as above; conditions: P. falciparum in erythrocytes, SYBR Green DNA, 72 h; series mostly up to 12.8 µM
Procedure, shortened: as §1

CP266 = assay: as above; conditions: P. falciparum in erythrocytes, SYBR Green DNA, 72 h; series mostly up to 12.8 µM
Procedure, shortened: as §1

CP286 = assay: as above; conditions: P. falciparum in erythrocytes, SYBR Green DNA, 72 h; series mostly up to 12.8 µM
Procedure, shortened: as §1

FAB9 = assay: as above; conditions: P. falciparum in erythrocytes, SYBR Green DNA, 72 h; series mostly up to 12.8 µM
Procedure, shortened: as §1

GB4 = assay: as above; conditions: P. falciparum in erythrocytes, SYBR Green DNA, 72 h; series mostly up to 12.8 µM
Procedure, shortened: as §1

ICS = assay: as above; conditions: P. falciparum in erythrocytes, SYBR Green DNA, 72 h; series mostly up to 12.8 µM
Procedure, shortened: as §1

JCK = assay: as above; conditions: P. falciparum in erythrocytes, SYBR Green DNA, 72 h; series mostly up to 12.8 µM
Procedure, shortened: as §1

P93_24 = assay: as above; conditions: P. falciparum in erythrocytes, SYBR Green DNA, 72 h; series mostly up to 12.8 µM
Procedure, shortened: as §1

P94_40 = assay: as above; conditions: P. falciparum in erythrocytes, SYBR Green DNA, 72 h; series mostly up to 12.8 µM
Procedure, shortened: as §1

PC15 = assay: as above; conditions: P. falciparum in erythrocytes, SYBR Green DNA, 72 h; series mostly up to 12.8 µM
Procedure, shortened: as §1

TAB109 = assay: as above; conditions: P. falciparum in erythrocytes, SYBR Green DNA, 72 h; series mostly up to 12.8 µM
Procedure, shortened: as §1

7G8 = assay: as above; conditions: P. falciparum in erythrocytes, SYBR Green DNA, 72 h; series mostly up to 12.8 µM
Procedure, shortened: as §1

ATS95 = assay: as above; conditions: P. falciparum in erythrocytes, SYBR Green DNA, 72 h; series mostly up to 12.8 µM
Procedure, shortened: as §1

DIV17 = assay: as above; conditions: P. falciparum in erythrocytes, SYBR Green DNA, 72 h; series mostly up to 12.8 µM
Procedure, shortened: as §1

Dd2 = assay: as above; conditions: P. falciparum in erythrocytes, SYBR Green DNA, 72 h; series mostly up to 12.8 µM
Procedure, shortened: as §1

Measured: Potency

Sequence of Luciferin 4-monooxygenase (Photinus pyralis) (P08659 whole entry, looked up): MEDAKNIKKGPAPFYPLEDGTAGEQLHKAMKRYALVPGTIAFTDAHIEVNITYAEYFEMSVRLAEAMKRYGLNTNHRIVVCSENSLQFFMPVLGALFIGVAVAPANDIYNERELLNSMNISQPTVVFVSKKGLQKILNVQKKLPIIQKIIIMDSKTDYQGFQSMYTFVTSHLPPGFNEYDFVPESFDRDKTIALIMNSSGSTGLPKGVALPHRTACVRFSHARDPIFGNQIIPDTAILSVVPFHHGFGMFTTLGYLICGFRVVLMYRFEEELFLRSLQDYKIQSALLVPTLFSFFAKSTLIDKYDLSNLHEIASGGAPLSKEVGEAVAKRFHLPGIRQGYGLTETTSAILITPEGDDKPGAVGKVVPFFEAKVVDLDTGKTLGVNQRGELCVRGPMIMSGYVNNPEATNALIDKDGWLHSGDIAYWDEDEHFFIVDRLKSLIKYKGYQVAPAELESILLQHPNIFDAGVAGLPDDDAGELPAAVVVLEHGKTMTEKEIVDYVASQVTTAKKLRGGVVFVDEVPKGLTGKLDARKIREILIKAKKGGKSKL

CCN(CC)CCOC(=O)[C@@H](Cc1cccc2ccccc12)C[C@@H]1CCCO1
not listed: 7G8 | ATS95 | DIV17 | Dd2
inactive: all other assays above

CCC(=O)[C@@]1(C)[C@H](C)C[C@@H]2[C@@H]3CCC4=CC(=O)C=C[C@@]4(C)[C@H]3[C@H](O)C[C@]21C
active: 7G8 2 µM | ICS 3.55 µM
not listed: [1] | CP286 | P93_24
inactive: all other assays above

CCO[C@H]1O[C@@H]([C@H](COCc2ccccc2)OCc2ccccc2)[C@@H](OCc2ccccc2)[C@H]1O
inactive: AA1029 | ATS95 | CP194 | CP250 | CP286 | Dd2 | FAB9 | JCK | PC15 | TAB109

COc1ccc2c(c1)N(C[C@@H](C)CN(C)C)c1ccccc1S2
active: 7G8 3.55 µM
not listed: CP266 | GB4 | ICS | DIV17
inactive: all other assays above

CCN(CC)[C@@H](C)CN1c2ccccc2Sc2ccccc21
active: Dd2 1.26 µM | GB4 5.73 µM
inactive: [1] | CP215 | CP256 | CP266 | FAB9 | JCK | PC15

CC=C(/C(=C/C)c1ccc(O)cc1)c1ccc(O)cc1
inactive: all assays above

CCOC(=O)Oc1c(OC)cc(C(=O)O[C@H]2C[C@H]3CN4CCc5c([nH]c6cc(OC)ccc56)[C@@H]4C[C@H]3[C@@H](C(=O)OC)[C@@H]2OC)cc1OC
active: 7G8 2.51 µM | CP286 2.51 µM | DIV17 5.73 µM | GB4 6.42 µM | ICS 2.82 µM | P93_24 3.98 µM | TAB109 3.55 µM
inactive: [1]

CCC(C)(C)C(=O)O[C@@H]1C[C@H](C)C=C2C=C[C@H](C)[C@@H](CC[C@H]3C[C@@H](O)CC(=O)O3)[C@H]21
not listed: GB4 | ICS | P94_40 | 7G8 | Dd2
inactive: all other assays above

CC1(C)OC2CC(=O)OC[C@@]23C1CC(=O)[C@]1(C)C3CC[C@@]2(C)C(c3ccoc3)OC(=O)C3O[C@@]321 (stereo not given in full)
inactive: all assays above

COc1ccc2cc(C(C)CO)ccc2c1 (stereo not given)
inactive: all assays above

COC(=O)N/N=C/C1=C[N+](=O)c2ccccc2[N+]1=O
inactive: all assays above

O=C1OC(CO)C(O)C(O)C1O (stereo not given)
not listed: P93_24
inactive: all other assays above

CC1(C)SC2C(N3C(=O)C(c4ccccc4)NC3(C)C)C(=O)N2C1C(=O)O (stereo not given)
inactive: all assays above
